Assay outcomes from PubChem.
The list is not random: actives were taken first. Their share in the collection is about 4.7%.
D1 agonist: Allosteric Agonists of the Human D1 Dopamine Receptor: qHTS | HEK293 T-REx D1 cells, calcium flux, agonist mode | activation, % at 2 µM | D(1A) dopamine receptor (Homo sapiens), P21728 | hit rate 1% among 360,000
Target sequence (P21728 whole entry, looked up): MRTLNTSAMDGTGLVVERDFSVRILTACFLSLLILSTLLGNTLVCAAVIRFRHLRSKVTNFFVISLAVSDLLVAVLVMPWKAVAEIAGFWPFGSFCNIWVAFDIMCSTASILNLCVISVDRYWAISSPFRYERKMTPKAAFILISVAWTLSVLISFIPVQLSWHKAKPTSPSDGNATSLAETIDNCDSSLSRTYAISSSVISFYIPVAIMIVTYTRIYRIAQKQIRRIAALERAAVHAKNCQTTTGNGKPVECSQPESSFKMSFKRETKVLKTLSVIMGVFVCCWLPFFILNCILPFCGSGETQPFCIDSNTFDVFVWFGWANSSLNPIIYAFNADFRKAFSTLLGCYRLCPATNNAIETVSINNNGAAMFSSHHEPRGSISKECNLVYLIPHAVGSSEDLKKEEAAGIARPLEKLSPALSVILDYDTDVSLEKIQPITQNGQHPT
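Agonism was scored from calcium flux recorded over 180 s (1 read/s) after pintool compound addition, following a 10-cycle baseline. Cells were inducible force-coupled HEK293 TREx D1, plated overnight at 30 C and loaded with no-wash calcium dye.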
TRHR enhancer: qHTS for Small Molecule Agonists and Allosteric Enhancers of Human TRH Receptor: Primary Screen for Enhancers; Thyrotropin-releasing hormone receptor (Homo sapiens), P34981; TRHR cells, fluo-8 calcium fluorescence, EC20 TRH enhancement; enhancement, % at 2 µM; hit rate 0.66% among 360,000; AID 493056, 2011; in the data active = enhancement above about 30%
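Enhancer read-out: after compound pinning and an initial kinetic agonist-mode read, an EC20 of TRH (10 nM final) was injected and fluo-8 calcium signal (Ex 480/Em 530) followed at 1 s/cycle for 100 cycles in TRHR-expressing cells.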
TRHR ag: qHTS for Small Molecule Agonists and Allosteric Enhancers of Human TRH Receptor: Primary Screen for Agonists; activation, % at 2 µM; TRHR cells, calcium flux fluo-8, FDSS agonist mode; Thyrotropin-releasing hormone receptor (Homo sapiens), P34981; hit rate 0.18% among 360,000
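In this calcium-flux screen, cells bearing human TRHR are dye-loaded with fluo-8, baselined for 10 cycles, then exposed to library compounds; positive kinetic calcium responses during the agonist phase mark hits, with TRH as control.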
D1 antag: Antagonist of Human D 1 Dopamine Receptor: qHTS; D(1A) dopamine receptor (Homo sapiens), P21728; HEK293 TREx D1 cells, calcium flux, dopamine EC80; active compounds read low; activity change, negative = inhibition, % at 10 µM; hit rate 3.2% among 360,000; in the data active = activity change below about -30%
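Tetracycline-induced HEK293 T-REx cells with force-coupled D1 receptor were loaded with a no-wash calcium dye. Compound was added after a 10 s baseline and read kinetically for 180 s; EC80 dopamine was then added and calcium flux followed another 180 s.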
D1 potentiator: Potentiators of Human D1 Dopamine Receptor: qHTS. potentiation, % at 10 µM. hit rate 0.036% among 360,000. HEK293 TREx D1 cells, calcium flux, dopamine EC20 potentiation. D(1A) dopamine receptor (Homo sapiens), P21728; in the data active = potentiation above about 30%
Each line names hits and unclear results; the compound was inactive in the other large screens. Rule as the data show it, unless noted: active = activation above about 30%; inactive = the rest.

COc1ccc(C(=O)NC2CC2)cc1OC1CCN(Cc2ccccc2F)CC1	D1 antag -53
CNC(=O)/C(C#N)=C\c1ccc(CNS(=O)(=O)c2ccc(Cl)cc2)o1	D1 antag -69
CSc1ncc(Cl)c(C(=O)Nc2ccccc2[N+](=O)[O-])n1	none
Cc1ccc(-c2noc(CN(C)C(=O)c3ccc(Br)o3)n2)cc1	none
CC1(C)CC(=O)c2cc(OCC(=O)NCCCN3CCN(c4ccccc4F)CC3)ccc2O1	D1 antag -81
Cc1ccc(-c2nc(SCC(=O)N3CCc4ccccc43)c3c(=O)n(C)c(=O)n(C)c3n2)cc1	none
CCCOc1ccc(NC(=O)CC2C(=O)N(c3ccc(Cl)cc3)C(=O)N2CCc2ccncc2)cc1 (stereo not given)	D1 antag -35
CCN(c1ccccc1)S(=O)(=O)c1ccc(Cl)c(C(=O)N(CC2CCCO2)C2CCS(=O)(=O)C2)c1 (stereo not given)	D1 antag -36
N#Cc1ccc(OCC(=O)OCC(=O)NCCC2=CCCCC2)cc1	none
CC(C)c1ccccc1NC(=O)CNCCc1ccc(C(F)(F)F)cc1	D1 agonist 36
COc1cccc(-c2ccc3c(N)c(C(=O)Nc4ccc(Cl)cc4F)sc3n2)c1	D1 antag -30.6
O=C(CNCCc1ccc(Cl)cc1)Nc1ccc(C(=O)N2CCCCC2)cc1	D1 agonist 34
CCCCCSc1nc2sc3c(c2c(=O)n1-c1ccccc1)CCN(C(C)=O)C3	none
Cc1cc(C)cc(-n2c(SCC(=O)N3CCc4ccccc43)nc3c([nH]c4ccccc43)c2=O)c1	none
COc1cc(-c2n[nH]c(=S)n2-c2ccc(Br)cc2)cc(OC)c1OC	none
CC1(C)C=C(c2ccc(C=O)s2)CC(C)(C)N1	none
COc1cc(OC)c(C2Nc3c(C)cccc3-c3cc(C)nn32)cc1OC (stereo not given)	TRHR enhancer 31
S=C(Nc1ccccc1)Nc1ccc(Cl)cc1Cl	none
CCN(CC)CCOC(=O)c1ccc(NC(=O)CCCN2C(=O)/C(=C/c3cccs3)SC2=S)cc1	D1 antag -77
COCC(=O)N1CCN(c2ccc([N+](=O)[O-])cc2)CC1	D1 antag -32
CCCCS(=O)(=O)N1CCC(C(=O)NCC2CCCO2)CC1 (stereo not given)	none
Cn1c(=O)oc2cc(S(=O)(=O)NCCN3CCN(c4ccccc4F)CC3)ccc21	D1 antag -75
Cc1ccccc1CNCCCSc1nnnn1-c1ccccc1	D1 agonist 36
CCCC(=O)Nc1ccc(C(=O)NCCc2ccc(F)cc2)cc1	TRHR enhancer 34
O=C(CCCc1ccccc1)Nc1cccc([N+](=O)[O-])c1	D1 antag -37
O=C(Cn1cccn1)N1CCCC(N2CCN(c3cccc(C(F)(F)F)c3)CC2)C1 (stereo not given)	none
CS(=O)(=O)N(CC(=O)N1CCCC1)c1cc(Cl)c(Cl)cc1Cl	D1 agonist 39
Cc1ccc(-c2nc(CS(=O)(=O)CC(=O)N3CCN(C)CC3)c(C)o2)cc1	none
CCOc1cccc(-c2c(C(=O)N/N=C/c3ccsc3)nnn2-c2nonc2N)c1	D1 agonist 72
Cc1cccc2cc(C#N)c(SCC(=O)NCc3cccs3)nc12	none
Cc1cc(F)ccc1NC(=O)CCS(=O)(=O)c1ccc2c(c1)NC(=O)CO2	none
Cc1cc(C(=O)C(C)OC(=O)C2=NNC(=O)CC2)c(C)n1-c1ccc(OC(F)F)cc1 (stereo not given)	none
CCc1nc2c(c(=O)c3ccccc3n2C)c(=O)n1C1CCCCCC1	D1 agonist 194.8, TRHR ag 39.0
CC(=O)Nc1ccc(N(C(=O)Cn2nnc3ccccc32)C(C(=O)NCc2ccccc2)c2ccc(C)cc2)cc1 (stereo not given)	none
CCN(CC)S(=O)(=O)c1cc(NC(=O)NCCCl)ccc1C	none
CCOC(=O)c1c(NC(=O)CCCOc2ccccc2C)sc2c1CCC(C)C2 (stereo not given)	TRHR enhancer 33.4
COc1cccc(NC(=O)Cn2nc(-c3ccncc3)ccc2=O)c1	D1 antag -44
CCc1cc2c(-c3ccccc3)cc(=O)oc2cc1OCC(=O)NCC1CCC(C(=O)O)CC1 (stereo not given)	none
Oc1ccc(-c2nnc(Nc3cccc(O)c3)c3ccccc23)cc1	none
Oc1ccc(/C=C/c2nc(-c3ccccc3O)n(-c3ccccc3)n2)c(O)c1	none
O=C(Nc1nnc(SCc2cccnc2)s1)C1CC(=O)N(c2ccc(F)cc2)C1 (stereo not given)	none
COc1ccc(CCN2C(=O)N(c3ccc(F)cc3)C(=O)C2CC(=O)Nc2ccccc2)cc1 (stereo not given)	none
NC(=O)c1ccc(NC(=O)COC(=O)CCC(=O)c2ccc(Cl)cc2)cc1	D1 antag -31.2
COc1ccc(-n2cc(CN3CCC(OC)CC3)c(-c3cccc(F)c3)n2)cc1	none
CCSc1ncc(Cl)c(C(=O)Nc2c(C(=O)Nc3ccccc3)oc3ccccc23)n1	none
CCOC(=O)Cn1c(=O)n(CC2CCCO2)c2nc(-c3ccccc3OC)nc(C(N)=O)c21 (stereo not given)	none
N#Cc1cc([N+](=O)[O-])ccc1N1CCN(c2ccccc2O)CC1	D1 antag -30
COc1ccc(C2=NS(=O)(=O)N(C)C(C(=O)N3CCN(C)CC3)=C2)cc1	none
CCOC(=O)c1ccc(NC(=O)c2nc(S(=O)(=O)Cc3ccccc3)ncc2Cl)cc1	D1 antag -45
CC1(c2ccc([N+](=O)[O-])cc2)Nc2ccccc2S1 (stereo not given)	TRHR enhancer 31
CC(C)(C)NC(=O)CSC(=Nc1cccc(F)c1)NC#N	D1 antag -40
CCC(=O)Oc1ccc2c(c1)O/C(=C\c1ccco1)C2=O	D1 agonist 43
CC(NC(=O)COC(=O)/C=C/c1ccc2c(c1)OCO2)c1ccccc1 (stereo not given)	none
Cc1ccc(NC(=O)COc2ccccc2C#N)cc1S(=O)(=O)N1CCCCCC1	none
CCOc1ccc(C(=O)Nc2cccc(C)n2)cc1	TRHR enhancer 41
COc1ccc(C(=O)NCC(c2ccc(N(C)C)cc2)N2CCCC2)c(OC)c1 (stereo not given)	none
COc1ccc(S(=O)(=O)N2CCC(C(=O)N[C@@H](C)C(=O)NCc3ccc(F)cc3)CC2)cc1	D1 antag -35
CCC1=NN2C(=N)/C(=C\c3ccc(SCc4ccco4)o3)C(=O)N=C2S1	D1 agonist 38
O=C(CCCN1C(=O)C(c2ccccc2)Oc2cccnc21)Nc1cccc(F)c1 (stereo not given)	D1 antag -44
